From PubChem BioAssay
USP2a inh: blocks human ubiquitin-specific protease USP2a. USP2a enzymatic assay, qHTS inhibition. Potency, µM (titrated, usually from 38.3 µM), for the others: top-dose activity change, negative = inhibition, most hits filed as inhibitors. hit rate 0.1% among 60,000. O75604; also: potency is read from the fitted curve at half-maximal effect; nearly all actives have a fitted effect of over 60% in size
Target sequence (O75604 whole entry, looked up): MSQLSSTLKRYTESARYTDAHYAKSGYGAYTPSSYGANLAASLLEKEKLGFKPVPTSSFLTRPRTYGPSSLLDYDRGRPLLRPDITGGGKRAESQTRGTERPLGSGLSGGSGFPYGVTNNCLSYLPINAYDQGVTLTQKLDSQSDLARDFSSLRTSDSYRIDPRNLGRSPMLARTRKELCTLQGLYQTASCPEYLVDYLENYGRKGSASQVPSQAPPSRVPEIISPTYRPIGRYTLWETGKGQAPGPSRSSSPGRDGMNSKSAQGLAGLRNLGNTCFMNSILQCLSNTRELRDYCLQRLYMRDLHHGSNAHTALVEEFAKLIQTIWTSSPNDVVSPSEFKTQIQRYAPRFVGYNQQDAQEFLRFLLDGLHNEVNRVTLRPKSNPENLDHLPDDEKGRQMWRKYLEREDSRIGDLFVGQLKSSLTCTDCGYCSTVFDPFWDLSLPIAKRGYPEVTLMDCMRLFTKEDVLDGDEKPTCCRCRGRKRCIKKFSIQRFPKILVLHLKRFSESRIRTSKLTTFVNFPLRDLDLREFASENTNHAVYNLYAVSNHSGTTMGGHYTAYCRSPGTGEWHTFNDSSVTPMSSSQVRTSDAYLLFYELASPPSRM
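Coupled readout: USP2-cleaved Ub-PLA2 (20nM final) turns over NBD C6-HPC (20uM final), Ex 460nm/Em 535nm after 2.5 h, time-zero read flagging artifacts. Enzyme (20nM final, pH 8.0 Tris) given 30 min RT with compound first; NEM defines full inhibition.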
AID923: qHTS Assay for Allosteric/Competitive Inhibitors of Caspase-1: Spectroscopic Profiling in AFC Spectral Region | Potency, µM (top dose mostly 57.5 µM), for inactives: at the highest dose fluorescence increase, actives largely listed as activators | hit rate 1.1% among 75,000 | compound fluorescence, AFC spectral region (405/520 nm); also: potency is read from the fitted curve at half-maximal effect; 0% is about no effect
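Baseline compound fluorescence (AFC region, 405 nm ex/520 nm em) taken from the intercept of kinetic reads with 50 nM caspase-1 and 5 uM Ac-WEHD-AFC; normalized to an on-plate AFC standard curve; compounds titrated up to 57 uM.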
A350 autofl: compound fluoresces in the Alexa 350 spectral region. max dye-equivalent concentration, M. hit rate 11% among 59,000. Compound autofluorescence, 340/450 nm, Alexa 350 dye-equivalents; stronger effect = higher value; in the data active = max dye-equivalent concentration above about 10 nM; inconclusive = mostly about 1.1 nM to 9.6 nM
HSD17B inh: blocks hydroxysteroid 17-beta dehydrogenase activity; recombinant HSD17B10, NADH fluorescence kinetic; Q99714; Potency, µM (series often up to 57.1 µM), for inactives: top-dose activity change, negative = inhibition, actives largely listed as inhibitors; hit rate 7.6% among 75,000;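 also: the protocol describes HADH2 (HSD17B10) and not the HSD17B4 of the title; potency is read from the fitted curve at half-maximal effect; % is scaled to controls: 0 for no effect and ±100 for the full control effect; nearly all actives have a fitted effect of over 70% in size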
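20 nM HADH2, pH 9.0 Tris/Tween; cpd preinc 15 min RT; start w/ 1 mM NAD+ + 90 uM b-hydroxybutyryl-CoA; kinetic fluor ex360/em450 q30s x 4 min; delta last-first.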
4-MU autofl: compound fluoresces in the 4-MU spectral region. compound autofluorescence, 340/450 nm, 4-MU equivalents; stronger effect = higher value. max dye-equivalent concentration, M. hit rate 11% among 59,000. AID 589; in the data active = max dye-equivalent concentration above about 10 nM; inconclusive = mostly about 1.1 nM to 9.6 nM
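Compounds in 100 mM Tris, pH 8.0, sat 15 min at room temperature before fluorescence was read at 340 nm excitation/450 nm emission; a per-plate six-point 4-MU standard curve converted signals to dye-equivalent concentration at each compound concentration.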
HADH2 inhib: HADH2 (human) dehydrogenase inhibition | Q99714 | recombinant HADH2, NADH fluorescence, beta-hydroxybutyryl-CoA | Potency, µM (doses to about 57.1 µM), for inactives: at the top dose activity change, negative = inhibition, usual class: inhibitors | hit rate 3.4% among 73,000; also: potency is read from the fitted curve at half-maximal effect; % is scaled to controls: 0 for no effect and ±100 for the full control effect; nearly all actives have a fitted effect of over 60% in size
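E. coli-expressed His-tagged HADH2 tested at 20 nM in alkaline Tris buffer (pH 9.0); oxidation of 90 uM beta-hydroxybutyryl-CoA with 1 mM NAD+ tracked fluorimetrically for 4 min.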
An asterisk follows results filed as active; i = inactive; ? = inconclusive; / = not tested or not shown; ! = a repeat was not active; [ ] = dose if it differs, or a comment. Hits are enriched below; roughly 13% of the tested compounds scored in any of these assays. Unless noted, calls follow the shape of the dose curve; as a rule, active = well fitted curve in the direction sought with a large enough effect; inconclusive = small, poorly fitted or top-dose-only effect, or another doubt; inactive = no such curve, though single readings can be large; an effect the other way counts as inactive or inconclusive.

SMILES	USP2a inh	AID923	A350 autofl	HSD17B inh	4-MU autofl	HADH2 inhib
c1ccc2c(c1)oc1c(NCCCn3ccnc3)ncnc12	-4%	0%	?	-12%	?	-7%
CCOC(=O)C1(CC)NC(c2cccc(F)c2)C2C(=O)N(CC)C(=O)C21 (configuration not stated)	0%	2%	i	9%	i	8%
Cc1[nH]nc2c1C(c1ccc(F)cc1)C1=C(CC(C)(C)CC1=O)N2 (configuration not stated)	6%	1%	2e-07M*	32µM*	2.1e-07M*	32µM*
Cc1cc2cc3c(C)cc(=O)oc3c(C)c2o1	8%	0%	5.2e-08M*	6%	3.8e-08M*	6%[25.6 µM]
CC(C)[C@@H](CC(=O)N[C@@H]1CCCC[C@H]1C(=O)N[C@H](CC(=O)N[C@@H](CCC(=O)O)CC(=O)O)Cc1ccccc1)NC(=O)C[C@H](Cc1c[nH]c2ccccc12)NC(=O)[C@@H]1CCCC[C@H]1N	/	/	/	/	/	15%
Cn1c(NCCN2CCCCC2)cc(=O)n(C)c1=O	/	/	1.4e-08M*	/	1.1e-08M*	/
Clc1ccc(-n2ncc3c(NCCN4CCOCC4)ncnc32)cc1	-10%	-1%	?	20µM*	i	-7%
COC(=O)C1=C(C)NC2=C(C(=O)CCC2)C1c1cccs1 (configuration not stated)	-8%	2%	2.8e-07M*	32µM*	2.5e-07M*	-14%
Cc1cc(C)n(-c2nnc(C)c(=O)[nH]2)n1	-3%[7.66 µM]	-1%	/	4%	/	10%[11.4 µM]
O=C1C2C3C=CC(C3)C2C(=O)N1c1cccc(-c2nc3ccccc3o2)c1 (configuration not stated)	2%	1%	/	32µM*	/	?
Cc1sc2nc(CSc3nnc(Cc4cccs4)n3C3CCCCC3)[nH]c(=O)c2c1C	27%	5%	i	-20%	i	?
Cc1ccc(-c2nnc3ccc(SCC(=O)NCc4ccco4)nn23)cc1	4%	0%	6.4e-08M*	?	6.2e-08M*	15%
C=CCn1c(SCC(N)=O)nnc1-c1cc(Br)ccc1O	3%	0%	i	10%	i	-3%
Cc1cccc2cc(CN(CC3CCCO3)C(=O)c3ccncc3)c(=O)[nH]c12 (configuration not stated)	3%	0%	i	-28%	i	-1%
CCCCNc1ncnc2c1cnn2-c1ccc(Cl)cc1	/	0%	/	?	/	?
N=C1C=CC(=C(c2ccc(N)cc2)c2ccc(N)cc2)C=C1	/	3%[11.5 µM]	i	25µM*!	i	?
CC(C)CC(NC(=O)C1CCC(C)CC1)C(=O)N1CCN(c2ccccn2)CC1 (configuration not stated)	/	1%	/	32µM*	/	-2%
COc1ccc(NC(=O)C2CC(c3ccc(OC)c(OC)c3)=NO2)cc1OC (configuration not stated)	8%	0%	2.6e-08M*	?	2.5e-08M*	-5%
CC(C)CC(NC(=O)C1CCC(C)CC1)C(=O)Nc1cccnc1 (configuration not stated)	7%	2%	i	7%	i	10%
COc1cc2c(c(OC)c1OC)-c1ccc(OC)c(=O)cc1[C@H](NC(C)=O)CC2	-4%[17.1 µM]	1%	1.7e-08M*!	-5%	1.6e-08M*!	-4%
CC(=O)NCCNc1ncnc2ccc(-c3ccoc3)cc12	35%	9%	6.6e-08M*	25µM*	6.2e-08M*	?
Nc1ncnc2c1ncn2CCCCC(=O)O	/	-2%[11.5 µM]	i	-6%[11.4 µM]	i	5%[11.4 µM]
Cc1cc(=O)oc2cc(OCC(=O)NCCCN3CCOCC3)ccc12	-1%	0%	?	25µM*	i	-20%
COC(=O)c1cc2sccc2n1Cc1ccc(C)cc1	-8%	0%	1.4e-08M*	-3%	?	-7%
CN(C)S(=O)(=O)c1nc(Cl)c2[nH]cnc2n1	/	0%[11.5 µM]	i	1%[11.4 µM]	i	9%[11.4 µM]
SMILES	USP2a inh	AID923	A350 autofl	HSD17B inh	4-MU autofl	HADH2 inhib
COc1cc(CC(NC(C)=O)C(=O)NC2CCN(c3nc(C)cc(C)c3C#N)CC2)cc(OC)c1 (configuration not stated)	2%	-2%	1.2e-08M*	?	?	2%
C(=N\n1cnnc1)/c1ccc(N2CCOCC2)s1	-5%	18%	7.8e-08M*	-12%	7.3e-08M*	-15%
O=C(NCCCc1ccccc1)c1ccc(Br)o1	3%	-1%	i	1%	i	-17%
CCOC(=O)Nc1nnc(-c2ccccc2OC)s1	0%	0%	?	13µM*	?	10µM*
CCOc1ccccc1N(C(=O)c1snc(C(N)=O)c1N)C(C(=O)NCCC(C)C)c1ccco1 (configuration not stated)	/	13%	1.7e-07M*	32µM*	2e-07M*	9%
Cc1c(C(=O)N2CCCCC2)oc2ccc(S(=O)(=O)N3CC(C)CC(C)C3)cc12 (configuration not stated)	8%	-1%	i	11%	i	-2%
Cc1c(C(=O)OCCOC(C)C)[nH]c2c1C(=O)CC(c1ccco1)C2 (configuration not stated)	/	-3%	/	?	/	8%
Cc1cnc(CNc2cc(-c3cccc(C#N)c3)ncn2)cn1	26%	-1%	i	?	i	-17%
CCN(CC)CCCN1C(=O)C(O)=C(C(=O)c2cccs2)C1c1ccccn1 (configuration not stated)	-2%	1%	i	-7%	i	-2%
CC(=O)Nc1nc(=O)c2ccccc2s1	-6%	2%	i	4%	i	-3%
COc1cc2nc(-c3cccs3)oc(=O)c2cc1OC	-2%	-2%	7e-07M*	?	6.5e-07M*	-25%
COc1ccccc1Nc1ncnc2c1cnn2-c1cccc(C)c1	/	/	1.5e-08M*	/	1.4e-08M*	/
CCOC(=O)c1sc(=NC(=O)c2cc(OC)c(OC)c(OC)c2)n(C)c1C	7%	0%	1.8e-08M*	16µM*	1.9e-08M*	?
O=C(O)CSc1nnc(C2CC2)n1-c1ccccc1	-10%	2%	i	0.4µM*	i	?
CCCC(=O)Nc1ccc2oc(-c3cccnc3)nc2c1	6%	-1%	1.2e-08M*	25µM*	1.2e-08M*	62%
Cc1ccc(CN(Cc2cc3cc(C)ccc3[nH]c2=O)C(=O)N2CCOCC2)cc1	132%	1%	?	-24%	?	1%
CC12CN3CC(C)(CN(C1)C31C(=O)N(Cc3ccccc3)c3ccccc31)C2=O (configuration not stated)	/	2%	i	9%	i	-4%
COc1ccc(CC[N@+]2(C)COc3cc4oc(=O)cc(C)c4cc3C2)cc1OC	/	0%[11.5 µM]	1.2e-08M*	11%[11.4 µM]	1.2e-08M*	5%[11.4 µM]
COc1cc2c(cc1OC)-c1cc(=Nc3c(C)cc(C)cc3C)n(C)c(=O)n1CC2	11%	2%	i	-7%	i	4%
Cc1cc2c(cc1C)NC(c1cccnc1)C1=C(CC(C)(C)CC1=O)N2 (configuration not stated)	8%	-1%	?	-10%	i	1%
COc1nc(OC)nc(N2CCC(NC(=O)C(Cc3ccc(C(C)C)cc3)NC(C)=O)CC2)n1 (configuration not stated)	36%	1%	?	6%	i	10%
COc1cc(OC)c(-c2nn3c(-c4cccnc4)nnc3s2)cc1OC	-18%	1%	4.4e-07M*	-17%	3.5e-07M*	46%
COC(=O)c1ccc(CSc2nc3c(cnn3-c3ccc(C)c(C)c3)c(=O)[nH]2)o1	2%	0%	i	6%	i	-15%
